This passage reports growth results from PubChem BioAssay (NCI).

This is part of a sample that, as a whole, favours compounds with a hit. Of some 83,000 tested, about 20% had one in any assay.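 Negative percent growth values reflect cell death: -40 means 40% of the cells present at the start died, and -100 means all died.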 Values without a mark were called inactive. Active and inactive are the calls of the source. How the source made its calls: active means growth percent below 10; inactive means the rest.

Holding throughout (test): NCI-60 one-dose screen, 48 h (100 = growth as untreated, 0 = no growth, -100 = all killed)
Experiment [1] deals with HCT-15 colon. To be noted: 10 µM.
Experiment [2] has as its system HT29 colon. To be noted: 10 µM.
Experiment [3] has as its system SNB-75 CNS. To be noted: 10 µM.
The test system of experiment [4] is SNB-19 CNS. To be noted: 10 µM.
Experiment [5] relates to U251 CNS. The conditions noted are these: 10 µM.
For experiment [6], the system named is PC-3 prostate. To be noted: 10 µM.
For experiment [7], the system named is SK-MEL-5 melanoma. To be noted: 10 µM.
Experiment [8] deals with UACC-62 melanoma. To be noted: 10 µM unless noted.
The subject of experiment [9] is LOX IMVI melanoma. The conditions noted are these: 10 µM.
In experiment [10] the test system is SK-MEL-28 melanoma. The conditions noted are these: 10 µM.

`O=C1OC[C@H]2[C@H](c3ccc(O)c(O)c3)c3cc(O)c(O)cc3C[C@H]12`: the growth in experiment [1] was 116%; in [2], 115%; in experiment [3] it was 116%; in experiment [4], 120%; in experiment [5], 116%; in experiment [6], 46.7%. The growth is 102% in experiment [7], 111% in [8], 113% in [9] and 117% in experiment [10].

On to `CCCC(C)OCC(=O)O` (stereo not given), for which the growth was 104% in [1]; 109% in experiment [2]; 85.8% in [3]; 100% in [4]; 93.5% in [5]; 98.4% in [6]. Further, the growth in experiment [7] is 99.8%; in experiment [8], 110%; in [9], 99.1%; in [10] it was 97.9%.

As for `COc1ccc(/C=C/c2cccc[n+]2C)cc1`, the growth in experiment [1] was 99.1%; in [2], 88%; in [3] it was 83.2%; in experiment [4], 95.1%; in [5] it was 77.6%; in experiment [6], 87%. Moreover, the growth is 105% in experiment [7], 114% in experiment [8], 94.2% in [9] and 109% in [10].

In the case of `CCOC(=O)C(O)C(O)C(=O)OCC` (stereo not given), the growth was 99.1% in [1]; 105% in [2]; 99% in experiment [3]; 103% in [4]; 102% in experiment [5]; 98% in experiment [6]. In addition, the growth in experiment [7] is 97.5%; in [8], 102%; in [9] it was 99.8%; in [10], 106%.

Turning to `CCOC(=O)c1ccc(Nc2sc(C(=O)c3cccc([N+](=O)[O-])c3)c(N)c2C#N)cc1`, the growth in experiment [1] was 32.3%; in experiment [2], 8.29% (active); in experiment [3], -6.96% (active); in experiment [4], 48.8%; in experiment [5], 11.5%; in [6] it was 31.1%. Also, the growth in [7] is 10.9%; in [8], 28.6%; in [9], 39.5%; in [10], 63.1%.

Consider `NCCCN`, for which the growth is 101% in experiment [1]; 111% in [2]; 79.8% in experiment [3]; 104% in [4]; 95.5% in [5]; 102% in experiment [6]. Further, the growth was 102% in experiment [7], 109% in [8], 112% in experiment [9] and 104% in experiment [10].

Regarding `O=C(CCl)N1CCN(C/C=C/c2ccccc2)CC1`, the growth in experiment [1] is 86.3%; in experiment [2], 79.2%; in experiment [3] it was 92.6%; in experiment [4], 95.2%; in experiment [5], 90.7%; in [6] it was 89%. Further, the growth in [7] was 86.6%; in [8] it was 76.6%; in experiment [9], 2.58% (active); in experiment [10] it was 94.4%.
